High-throughput results (PubChem BioAssay)
The entries come from a sample that favours hits as a whole.
ERK EGF block – qHTS Assay for Inhibitors of the ERK Signaling Pathway using a Homogeneous Screening Assay; Stimulation with EGF; HEK293-V1b, EGF-stimulated phospho-ERK AlphaScreen; Potency, µM (highest dose often 11.5 µM), inactives show at the highest dose activity change, negative = inhibition, actives largely listed as inhibitors; 130,000 tested, 0.41% active; active means well fitted inhibition curve with a large enough effect;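 further: plate controls were stimulated vehicle wells for no effect and unstimulated vehicle basal for full effect; nearly all actives have a fitted effect of over 55% in size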
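Homogeneous cell-based phospho-ERK assay: HEK293/V1b cells in 1% FBS, compound 30 min then EGF 5 min, AlphaScreen luminescence. Activity normalized between DMSO and 25 nM EGF controls; AC50 from Hill modelling.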
Active calls of the source: *; [ ] = another dose, or the depositor's remark. Potency means the concentration at half of the fitted maximal effect.

SMILES | ERK EGF block
CC1=CC(=O)c2ccccc2C1=O | -13.4%
FC(F)(F)c1ccccc1-c1cncnc1NCCc1cnc[nH]1 | 23.5%
Cc1cn([C@@H]2C[C@H](N=[N+]=N)[C@H](CO)O2)c(=O)[nH]c1=O | 14.8%[25.7 µM]
CN1CCN(c2ncc3nc(-c4ccc(Cl)cc4)c(=O)n(CCC#N)c3n2)CC1 | -2.7%
Cc1sc2ncnc(NC(C)C(=O)O)c2c1C (configuration not stated) | -5.6%
Cc1noc(C)c1C(=O)N1CCC2(CCCN(c3ccncc3)C2)CC1 | 5.7%
CCCc1cc2c(n1CCc1ccc(Cl)cc1)C(C)C1CN(C(=O)c3ccccc3)C(C)(C(=O)OC)C21 (configuration not stated) | -1.5%
COC1(C)CC2C(CC1OC(=O)c1cc([N+](=O)[O-])cc([N+](=O)[O-])c1)C2(C)C (configuration not stated) | 25.1µM*
O=C(COC(=O)CC1CC2CCC1C2)Nc1cccc(S(=O)(=O)NC2=NCCCCC2)c1 (configuration not stated) | 2.6%
CCN1C(=O)/C(=C2/C=Cc3cc(C)ccc3N2CC)N(C)C1=S | 14.1µM*
CN(C)c1ccc(C(=C2C=CC(=[N+](C)C)C=C2)c2ccc(N(C)C)cc2)cc1 | 12.6µM*
CCC1=C(OC(=O)N(CC)CC)N2C(=O)OC(=NCCOC)[C@]2(C)[C@H]2C1=CC[C@H]1C(=O)N(CC(=O)OC)C(=O)[C@H]12 | 7.2%
COc1cc(OC)c(C(=O)NCC2CCCO2)cc1OC (configuration not stated) | 3.6%
COc1cc(C(=O)NS(=O)(=O)c2ccccc2C)ccc1Cc1cn(C)c2ccc(NC(=O)OC3CCCC3)cc12 | 28.2µM*
CC1(C)CC2(CCO1)OC(=O)CC2C(=O)Nc1ccc(Cl)cc1[N+](=O)[O-] (configuration not stated) | -4.9%[57.5 µM]
CCOC(=O)c1ccc(NC(=O)Cn2ncc(Cl)c(Cl)c2=O)cc1 | 4.5%
COc1ccc(C(=O)Nc2nc(-c3cccs3)c(NC(C)=O)s2)cc1 | 1.1%
CC[n+]1ccc(/C=C/c2ccc(N(C)C)cc2)c2ccccc21 | 14.1µM*
Cc1ccccc1NC(=S)NCC1CCC(CNC(=S)Nc2ccccc2C)CC1 (configuration not stated) | 6.9%[57.5 µM]
Cc1onc(-c2ccccc2)c1C(=O)OCC(=O)Nc1cc(S(=O)(=O)N2CCOCC2)ccc1Cl | -2.1%
COc1cc(C)c(NC(=S)Nc2cccc(Cl)c2)cc1OC | -4.3%
CCOC(=O)/C(C#N)=C/C=C1\C=Cc2ccccc2N1CC | 15.8µM*
CCN(CC)CCN(C(=O)Cn1nnc(-c2ccc(C)o2)n1)C(C(=O)NC(C)(C)C)c1cccs1 (configuration not stated) | 1.2%
C(=C\c1nc(-c2ccccc2)oc1Nc1ccc2ccccc2c1)/c1ccccc1 | -8.3%
Cc1nnc(C)c2c(C)n(-c3ccc4ncccc4c3)c(C)c12 | -3.8%
SMILES | ERK EGF block
C=CCN(CC=C)C(=O)c1ccc(OC2CCN(S(=O)(=O)N(C)C)CC2)cc1 | 33.2%
COc1ccc(C(=O)N2CCC[C@@]3(CCN(C(=O)Nc4cccc(C#N)c4)C3)C2)cc1 | -8.6%
CCc1c(C)sc(NC(=S)N2CCN(S(C)(=O)=O)CC2)c1C(=O)OC | 28.2µM*
Cc1nc(C)c(/C(O)=C\c2nc3ccc([N+](=O)[O-])cc3oc2=O)o1 | -2.6%[57.5 µM]
CN1CCN(c2ccc(C(CC(N)=O)NC(=O)Cc3ccc(Br)cc3)cc2[N+](=O)[O-])CC1 (configuration not stated) | 4.5%[57.5 µM]
CCC1=C(OC(=O)N(CC)CC)N2C(=O)OC(=NCCc3c[nH]c4ccccc34)[C@]2(C)[C@H]2C1=CC[C@H]1C(=O)N(CC(=O)OC)C(=O)[C@H]12 | -3.5%
CC(C)C(C(=O)Nc1ccc(S(N)(=O)=O)cc1)N1C(=O)c2ccccc2C1=O (configuration not stated) | -3.9%
COc1ccc(C(=O)N2CCC3(CC2)CCN(c2ccccc2)CC3)cc1 | 2.9%
COC(=O)[C@H](Cc1ccccc1)NC(=O)O[C@H]1C(=O)c2cc(OC)ccc2O[C@@H]1c1ccc(OC)c(Br)c1 | 7.1%
c1cncc(CNc2ncnc3sc4c(c23)CCCC4)c1 | -10.5%
O=[N+]([O-])c1cccc(/C=N/Nc2nnc(-c3ccccc3)c(-c3ccccc3)n2)c1 | -16.6%
CC(=O)N1/C(=C/c2ccc(N(C)C)cc2)C(=O)c2ccccc21 | 25.1µM*
CCc1ccccc1NC(=S)N1CCC(NC(=O)c2ccc(OC)cc2)CC1 | -11.8%
COC(=O)c1ccccc1NC(=S)N(Cc1ccc2c(c1)OCO2)Cc1cc2ccc(OC)cc2[nH]c1=O | -6.9%
Cc1ccc(NN=C2c3ccccc3-c3ccccc32)cc1 | -0.7%
c1cncc(-c2ccc3ncnc(N4CCNCC4)c3c2)c1 | 25.1%
CC(C)Oc1ccccc1/C=N/Nc1ccccc1[N+](=O)[O-] | 12.6µM*
COc1ccc(NC(=S)c2ccc(N(C)C)cc2)cc1 | -3.8%
O=C1Nc2ccccc2S/C1=C/c1cccs1 | -1.0%[57.5 µM]
Cc1nn(CC(=O)NCc2ccccc2F)c(C)c1[N+](=O)[O-] | -4.6%
CC(=O)Cn1nnc2sc(-c3ccccc3)cc2c1=O | -8.9%
CCc1ccc(NC(=O)C2(C)Cc3ccccc3C(=O)O2)cc1 (configuration not stated) | 22.4µM*
COC(=O)N[C@@H](/C=C/c1ccccc1)/C(C(=O)OC)=C(\C)NCc1ccccc1 | -9.9%
O=C1C(Nc2ccccc2)=C/C(=N/S(=O)(=O)c2cccs2)c2ccccc21 | 14.1µM*
COC(=O)[C@@]1(Cc2ccc(OC)cc2)[C@H]2c3cc(C(=O)N4CCCC4)n(CCc4ccc(O)c(OC)c4)c3C[C@H]2CN1C(=O)c1ccccc1 | -2.0%
SMILES | ERK EGF block
COc1cccc(C=NC=Nc2cccc(OC)c2)c1 | -8.5%
COc1cc(C(=O)O)ccc1O | 1.4%
COc1cc2c(C=O)c3c4c(cc(OC)c(OC)c4c2cc1OC)CCN3C | -3.8%
COc1ccc2c(c1)O[C@@H](c1cccc(C(F)(F)F)c1)[C@H](OC(=O)NCc1ccco1)C2=O | 2.3%
Cc1c[nH]c(=O)n(CCCN2CCN(c3ccccc3OCC(F)(F)F)CC2)c1=O | -0.7%
COc1cc(OC)c(-c2c3cc(O)c(=O)cc-3oc3cc(O)c(O)cc23)cc1OC | 15.8µM*
CCCCCC(=O)c1ccc(O)cc1O | 2.2%
CN1CCN(CC(=O)Nc2c(C#N)cnn2-c2ccccc2)CC1 | 7.5%[57.5 µM]
Cc1nc2cc3sc(C)nc3cc2s1 | -4.0%
COC(=O)[C@@H]1C[C@@H]2CC[C@@H](O)C[C@@H]2N1Cc1ccc(-c2ccccc2)cc1 | 4.6%
Cc1ccc(N=Nc2ccc(O)c3ncccc23)cc1C | -6.1%
Cc1nn(-c2ccccc2)c(N2CCCC2)c1/C=N/Nc1ccc(S(=O)(=O)Nc2ccccc2)cc1[N+](=O)[O-] | 3.5%
CCOC(=O)C(C)Sc1ncc(-c2ccccc2)cn1 (configuration not stated) | -5.3%
CC(C)NC(=S)N/N=C1\CCCc2ccccc21 | 5.9%
O=c1onc2cnc3ccccc3n12 | 23.9%
CCN(c1ccccc1)S(=O)(=O)c1ccc(Cl)c(C(=O)NCC2CCCO2)c1 (configuration not stated) | -4.0%[57.5 µM]
NC(=O)COC(=O)c1cccc2c1-c1ccccc1C2=O | -9.2%
CC1CCCC(C)N1/N=C/C=C/c1ccccc1[N+](=O)[O-] (configuration not stated) | 20µM*
CCCOc1ccc(/C=N/Nc2cccc([N+](=O)[O-])c2)c(O)c1 | 6.0%
